Test results from PubChem BioAssay (NCATS).
Calls of active or inactive are those of the source. A call without a number means that no potency is given here. Calls come from the whole dose curve; as a rule, active = well fitted cell-killing curve with a large enough effect; inconclusive = small, poorly fitted or top-dose-only effect; inactive = flat fitted curve, though single readings scatter.

Assay: Cell Viability - LYMP1-003 - Assay at 24 hr (AID 963)
Settings: LYMP1-003 lymphoblastoid cell viability; series mostly up to 92.2 µM
Text: NIH Chemical Genomics Center [NCGC]
NIH Molecular Libraries Screening Centers Network [MLSCN]
National Institutes of Environmental Health Sciences [NIEHS]
National Toxicology Program [NTP]
We have developed a 1536-well cell-based assay for quantitative high throughput screening (qHTS) against a number of cell lines to determine in vitro cytotoxicity of small molecules. This particular assay uses a human lymphoblastoid cell line (LYMP1-003) purchased from Coriell Institute for Medical Research.
NCGC Assay Protocol Summary:
The CellTiter-Glo luminescent cell viability assay (Promega) is a homogeneous method to measure the number of viable cells in culture. The end point readout of this assay is based on quantitation of intracellular ATP, an indicator of metabolic activity, using the luciferase reaction. Luciferase catalyzes the oxidation of beetle Luciferin to oxyluciferin and light in the presence of ATP. The luminescent signal is proportional to amount of ATP present.
Using the CellTiter-Glo luminescent cell viability assay, the amount of cellular ATP was measured in the lymphoblastoid cell line with complete culture medium following compound treatment for 24 hours. The assay was performed in opaque white Kalypsys 1536-well plates. In the screen, tetraoctylammonium bromide was used as positive control. Library compounds were measured for their ability to cause acute toxicity in the cell line, as reflected by a decrease in intracellular ATP levels, in a concentration-dependent manner. […] AC50 values were determined from concentration-response data modeled with the standard Hill equation.
qHTS protocol for CellTiter Glo lymphoblastoid cellular assay
[Step] [Parameter] [Value] [Description]
1. Reagent; 5 uL; 2500 lymphoblastoid cells/well
2. Time; 5 hr; 37 C incubation
4. Controls; 23 nL; Tetraoctylammonium bromide 6.4pM to 92 uM
5. Time; 24 hr; 37 C incubation
6. Reagent; 5 uL; CellTiter Glo reagent
7. Time; 30 min; Room Temperature
8. Detection; Luminescence; Viewlux plate reader
Keywords: cell viability, cytotoxicity, lymphoblastoid cell line, luminescence, NTPHTS, NTPHTS_NCGC, NIEHS, DSSTox, MLSMR, MLSCN, NIH Roadmap, qHTS, NCGC
Potency is the fitted concentration of half-maximal effect.

Row | Compound | Potency
1 | COc1cccc2c1C(=O)c1c(O)c3c(c(O)c1C2=O)C[C@@](O)(C(=O)CO)C[C@@H]3O[C@H]1C[C@H](N)[C@H](O)[C@H](C)O1 | 1.26 µM (active)
2 | C=CCc1ccc(O)c(OC)c1 | inactive
3 | C[C@]12CC[C@@H]3c4ccc(O)cc4CC[C@H]3[C@@H]1CC[C@@H]2O | inactive
4 | O=C1OC(c2ccc(O)cc2)(c2ccc(O)cc2)c2ccccc21 | inactive
5 | O=c1ccc2ccccc2o1 | inactive
6 | COc1cccc2c1C(=O)c1c(O)c3c(c(O)c1C2=O)C[C@@](O)(C(C)=O)C[C@@H]3O[C@H]1C[C@H](N)[C@H](O)[C@H](C)O1 | 1 µM (active)
7 | Oc1ccc(O)cc1 | 39.8 µM (active)
8 | Nc1ccc(C(=O)O)cc1 | inactive
9 | COC1=CC(=O)C[C@@H](C)[C@]12Oc1c(Cl)c(OC)cc(OC)c1C2=O | inactive
10 | CC/C(=C(/CC)c1ccc(O)cc1)c1ccc(O)cc1 | inactive
11 | CC(=O)Oc1ccc(C(c2ccc(OC(C)=O)cc2)c2ccccn2)cc1 | inactive
12 | CC(=O)O[C@]1(C(C)=O)CC[C@H]2[C@@H]3C[C@H](C)C4=CC(=O)CC[C@]4(C)[C@H]3CC[C@@]21C | inactive
13 | C=C(CC)C(=O)c1ccc(OCC(=O)O)c(Cl)c1Cl | inactive
14 | Oc1c(Cl)cc(Cl)cc1Sc1cc(Cl)cc(Cl)c1O | inactive
15 | CC(C)(C)CC(C)(C)c1ccc(OCCOCC[N+](C)(C)Cc2ccccc2)cc1 | 50.1 µM (active)
16 | NC(=NCCCCCCN=C(N)/N=C(\N)Nc1ccc(Cl)cc1)/N=C(\N)Nc1ccc(Cl)cc1 | 50.1 µM (active)
17 | O=C(O)CCCCC(=O)O | inactive
18 | CCCCCCc1ccc(O)cc1O | inactive
19 | CC(O)C(=O)O (stereo not given) | inactive
20 | CN(C)/N=N/c1nc[nH]c1C(N)=O | inactive
